Assay results from PubChem BioAssay (Tox21).
Records with an inconclusive call do not appear. A call without a number means that no potency is given here. Calls of active or inactive are those of the source. Calls follow the shape of the dose curve; as a rule, active = well fitted activation curve with a large enough effect in the signal ratio in the repeat runs (not every such curve was filed as active); inconclusive = weak or mixed curves, or effect the other way; inactive = flat fitted curve, though single readings scatter; the % refers to the signal ratio.

target: Estrogen receptor beta (Homo sapiens) (UniProt Q92731); assay: qHTS assay to identify small molecule agonists of the estrogen receptor beta (ER-beta) signaling pathway (AID 1259377); settings: ER-beta-UAS-bla HEK293T, beta-lactamase FRET ratio, 16 h; series mostly up to 92.4 µM
Description: U.S. Tox21 Program National Center for Advancing Translational Sciences [NCATS] NIH Chemical Genomics Center [NCGC] U.S. Environmental Protection Agency [EPA] National Institutes of Environmental Health Sciences [NIEHS] National Toxicology Program [NTP] U.S. Food and Drug Administration [FDA] Tox21 Assay Overview: Estrogen receptor (ER), a nuclear hormone receptor, plays an important role in development, metabolic homeostasis and reproduction. Two subtypes of ER, ER-alpha and ER-beta, have similar expression patterns with some uniqueness in both types. Endocrine disrupting chemicals (EDCs) and their interactions with steroid hormone receptors like ER causes disruption of normal endocrine function. To identify the compounds that activate ER signaling, an ER beta-UAS-bla GripTite cell line (Life technologies, Madison, WI, USA) containing a beta-lactamase reporter gene under the control of an Upstream Activator Sequence (UAS) was used to screen Tox21 10K compound library.
Tox21 Assay Protocol Summary: ER-beta-UAS-bla HEK293T cells were dispensed at 2,000 cells/5 uL of assay medium containing 2% charcoal stripped FBS per well into black wall/clear-bottom 1536-well plates using a Multidrop Combi (ThermoFisher Scientific, Waltham, MA) dispenser. After the assay plates were incubated at a 37C and 5% CO2 for 6 hr, 23 nL of compounds dissolved in DMSO, positive controls or DMSO only was transferred to the assay plate by a Pintool station (Kalypsys, San Diego, CA). The plates were incubated at 37C and 5% CO2 for 16 hr. Then 1 uL of LiveBLAzerTM B/G FRET substrate was added using a BioRAPTR FRD (Flying Reagent Dispenser, Aurora Discovery, San Diego, CA). After the plates were incubated at room temperature for 2 hours, fluorescence intensity was measured by an Envision plate reader (PerkinElmer, Shelton, CT).

Sequence of Estrogen receptor beta (Homo sapiens) (Q92731 whole entry, looked up): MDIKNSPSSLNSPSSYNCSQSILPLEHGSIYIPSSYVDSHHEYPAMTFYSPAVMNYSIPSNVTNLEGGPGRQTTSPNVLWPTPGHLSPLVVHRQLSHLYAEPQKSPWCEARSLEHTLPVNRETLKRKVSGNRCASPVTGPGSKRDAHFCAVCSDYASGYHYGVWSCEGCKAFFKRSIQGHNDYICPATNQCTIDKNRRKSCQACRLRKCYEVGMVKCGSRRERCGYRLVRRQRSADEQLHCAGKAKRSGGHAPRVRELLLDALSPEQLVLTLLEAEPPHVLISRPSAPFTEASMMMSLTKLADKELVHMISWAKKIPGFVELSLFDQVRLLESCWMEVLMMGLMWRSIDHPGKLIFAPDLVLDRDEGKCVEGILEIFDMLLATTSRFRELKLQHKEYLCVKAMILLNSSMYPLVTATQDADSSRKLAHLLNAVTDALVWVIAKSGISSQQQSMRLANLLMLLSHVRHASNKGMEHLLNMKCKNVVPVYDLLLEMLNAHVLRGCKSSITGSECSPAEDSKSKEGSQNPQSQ

Row | Structure (SMILES) | Potency | activation
1 | O=C(O)C1CCC(C(=O)O)CC1 (stereo not given) | inactive | –
2 | CCCC(=O)OCC | inactive | –
3 | CC[C@@H]1C[C@H](N(Cc2cc(C(F)(F)F)cc(C(F)(F)F)c2)C(C)=O)c2cc(C(F)(F)F)ccc2N1C(=O)OC(C)C | inactive | –
4 | Oc1ccc(O)c2c(O)cccc12 | inactive | –
5 | CC(C)(C)c1cc(CO)cc(C(C)(C)C)c1O | inactive | –
6 | CCN(CC)CCNC(C(=O)OCCC(C)C)c1ccccc1 (stereo not given) | inactive | –
7 | Cc1cccc(OCCOc2cccc(C)c2)c1 | inactive | –
8 | O=C(Nc1ccccc1)OCC(CN1CCCCC1)OC(=O)Nc1ccccc1 (stereo not given) | inactive | –
9 | CCOc1nc2cccc(C(=O)O)c2n1Cc1ccc(-c2ccccc2-c2nn[nH]n2)cc1 | inactive | –
10 | S=C(S)NCCNC(=S)S | inactive | –
11 | Cc1occc1S | inactive | –
12 | CC1CCc2cc(F)cc3c(=O)c(C(=O)O)cn1c23 (stereo not given) | inactive | –
13 | CCCc1ccccc1 | inactive | –
14 | COC(=O)CSc1cc(N=c2sc(=O)n3n2CCCC3)c(F)cc1Cl | inactive | –
15 | CCN(CC)CCOC(=O)C1(c2ccccc2)CCCC1 | inactive | –
16 | O=c1[nH]cnc2ccccc12 | inactive | –
17 | CCOc1ccc(NC(=O)CC(C)=O)cc1 | inactive | –
18 | CC(=O)OC/C=C/c1ccccc1 | inactive | –
19 | CCOC(=O)C1=C(C)NC(C)=C(C(=O)OC)C1c1cccc([N+](=O)[O-])c1 (stereo not given) | inactive | –
20 | CN1CCN(C2=Nc3cc(Cl)ccc3Nc3ccccc32)CC1 | inactive | –

Row | Structure (SMILES) | Potency | activation
21 | COCCCCCCCCOCCC[Si](C)(O[Si](C)(C)C)O[Si](C)(C)C | inactive | –
22 | Cc1cc(C)c(S(=O)(=O)O)cc1N=Nc1cc(S(=O)(=O)O)c2ccccc2c1O | inactive | –
23 | Cn1c(NCCN(CCO)CCCc2ccc([N+](=O)[O-])cc2)cc(=O)n(C)c1=O | inactive | –
24 | O=CNc1ccccc1 | inactive | –
25 | NCc1ccccc1 | inactive | –
26 | O=C1Nc2cc(Cl)ccc2Oc2ccccc21 | inactive | –
27 | CN1CCC(=C2c3ccccc3C=Cc3ccccc32)CC1 | inactive | –
28 | Cn1c(N)nc2nc[nH]c2c1=O | inactive | –
29 | Cn1c(=O)c2c(ncn2CC(O)CO)n(C)c1=O (stereo not given) | inactive | –
30 | C#CCOC(=O)[C@@H](C)Oc1ccc(Oc2ncc(Cl)cc2F)cc1 | inactive | –
31 | O=C=NC1CCC(CC2CCC(N=C=O)CC2)CC1 (stereo not given) | inactive | –
32 | CC1(C)[C@H]2CC[C@]1(C)[C@H](O)C2 | inactive | –
33 | O=S1(=O)c2cccc3cccc(c23)N1CCCN1CCN(c2ccc(F)cc2)CC1 | inactive | –
34 | Cc1ccc(C(=O)C(C)CN2CCCCC2)cc1 (stereo not given) | inactive | –
35 | CN1CCC(=C2c3ccccc3CCc3sccc32)CC1 | inactive | –
36 | CC(C)(C)c1ccc(OCC2CO2)cc1 (stereo not given) | inactive | –
37 | SC1CCCC1 | inactive | –
38 | CCCCCCCC/C=C\CCCCCCCC(N)=O | inactive | –
39 | CCOC(=O)CC(C)C | inactive | –
40 | O=C(C(=O)c1ccc(Br)cc1)c1ccc(Br)cc1 | – | 0.63% [at 19 µM] (inactive)
